Screening data deposited in PubChem BioAssay by National Center for Advancing Translational Sciences (NCATS).
PI5P4K alpha inh: qHTS for Inhibitors of phosphatidylinositol 5-phosphate 4-kinase (PI5P4K) | PI5P4Kalpha enzyme, ADP-Glo luminescence, 60 min; stronger effect = lower value | AID 652105, 2013 | max response, % | 330,000 compounds, 1.2% hits | Phosphatidylinositol 5-phosphate 4-kinase type-2 alpha (Homo sapiens), P48426; active = max response of -50% or lower; inconclusive = between -30% and -50%; inactive = -30% or higher; note: value at the top dose of about 77 µM; % is set by controls: 0 for no effect and ±100 for the full control effect
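qHTS, 1536-well: enzyme/substrate mix, compound by pin tool, 5 microM ATP final; RT 60 min; ADP-Glo reagents 1 (45 min) then 2 (30 min); luminescence.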
BAZ2B block: qHTS Assay for Inhibitors of BAZ2B; Bromodomain adjacent to zinc finger domain protein 2B (Homo sapiens), Q9UIF8; AlphaScreen BAZ2B-H3K14Ac peptide displacement; Potency, µM (highest dose often 114 µM), for inactives: at the top dose activity change, negative = inhibition, hits mostly inhibitors; 360,000 compounds, 4.4% hits; note: potency is the fitted concentration of half-maximal effect; % is set by controls: 0 for no effect and ±100 for the full control effect; nearly all actives have a fitted effect of over 60% in size
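AlphaScreen luminescence quantifies BAZ2B engagement of H3K14Ac peptide; the protein and biotinylated peptide are both at 50 nM final, buffer PBS pH 7.4 with 0.01% Tween-20, all steps at room temperature.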
HP1b chromo inh: HTS for Inhibitors of HP1-beta Chromodomain Interactions with Methylated Histone Tails; 390,000 compounds, 0.56% hits; AID 540317, 2011; Potency, µM (series often up to 114 µM), inactives show top-dose activity change, negative = inhibition, usual class: inhibitors; AlphaScreen HP1-beta / biotin-H3K9me3 peptide binding; Chromobox protein homolog 1 (Homo sapiens), P83916; note: potency is the fitted concentration of half-maximal effect; nearly all actives have a fitted effect of over 70% in size
Target sequence (P83916 whole entry, looked up): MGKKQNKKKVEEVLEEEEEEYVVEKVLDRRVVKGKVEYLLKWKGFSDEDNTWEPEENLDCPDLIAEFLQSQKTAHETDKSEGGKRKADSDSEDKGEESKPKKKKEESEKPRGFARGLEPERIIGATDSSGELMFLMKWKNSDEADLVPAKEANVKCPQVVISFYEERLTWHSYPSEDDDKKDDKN
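HP1-beta protein (50 nM final) preincubated 30 min at room temperature with biotinylated H3(1-18)K9me3 peptide (50 nM) in PBS pH 7.4, 0.01% Tween-20, then compound added for 30 min. AlphaScreen streptavidin donor/nickel chelate acceptor beads (10 ug/mL final), 30 min dark, luminescence read.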
L3MBTL1 block: qHTS Assay for the Inhibitors of L3MBTL1 | Lethal(3)malignant brain tumor-like protein 1 (Homo sapiens), Q9Y468 | AlphaScreen L3MBTL1–H3K9me1 peptide binding | Potency, µM (highest dose often 57.1 µM), for the others: top-dose activity, negative = inhibition, hits mostly inhibitors | 230,000 compounds, 0.66% hits; note: potency is the fitted concentration of half-maximal effect; % is set by controls: 0 for no effect and ±100 for the full control effect; nearly all actives have a fitted effect of over 60% in size
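L3MBTL1 (50 nM) pre-complexed 30 min with biotinylated H3(1-15)K9me1 peptide (75 nM), then compounds added for 30 min at room temperature; AlphaScreen streptavidin donor/nickel chelate acceptor beads (10 ug/mL final) read after 30 min dark incubation.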
JMJD2A Tudor: qHTS Assay for Inhibitors of JMJD2A-Tudor Domain | AlphaScreen JMJD2A-Tudor / H3K4me3 peptide binding | Lysine-specific demethylase 4A (Homo sapiens), O75164 | 390,000 compounds, 4.4% hits | AID 504339, 2011 | Potency, µM (titrated, usually from 114 µM), inactives show top-dose activity change, negative = inhibition, hits mostly inhibitors; note: potency is the fitted concentration of half-maximal effect; % is set by controls: 0 for no effect and ±100 for the full control effect; nearly all actives have a fitted effect of over 50% in size
G9a block: qHTS Assay for Inhibitors of Histone Lysine Methyltransferase G9a; G9a H3K9 monomethylation, AlphaScreen, 2 h; Potency, µM (titrated, usually from 102 µM), without a hit: top-dose activity, negative = inhibition, most hits filed as inhibitors; 350,000 compounds, 8.8% hits; AID 504332, 2011; note: potency is the fitted concentration of half-maximal effect; % is set by controls: 0 for no effect and ±100 for the full control effect; nearly all actives have a fitted effect of over 75% in size
Target sequence (Q96KQ7 913-1193 limits assumed): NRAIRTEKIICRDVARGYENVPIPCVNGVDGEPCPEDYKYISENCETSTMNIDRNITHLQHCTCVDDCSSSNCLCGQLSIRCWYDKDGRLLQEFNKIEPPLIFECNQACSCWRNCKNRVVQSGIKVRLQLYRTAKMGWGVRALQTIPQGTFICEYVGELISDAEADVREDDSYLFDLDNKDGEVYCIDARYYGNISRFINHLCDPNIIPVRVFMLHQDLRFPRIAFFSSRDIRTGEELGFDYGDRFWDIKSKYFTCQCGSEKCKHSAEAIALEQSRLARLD
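Compounds were preincubated with 20 nM G9a for 15 min, after which biotinylated H3K9 peptide (500 nM) and SAM (20 uM) started a 2 h room-temperature reaction. Monomethylated product was quantified by antibody-based AlphaScreen chemiluminescence.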
* hit, by the source's call; ? = inconclusive; . = no result given; ! = repeats disagree; [ ] = dose if it differs, or a comment. Sampled rows, rich in hits. Any-hit rate of the full collection: about 11%. Unless noted, calls come from the whole dose curve; as a rule, active = well fitted inhibition curve with a large enough effect; inconclusive = small, poorly fitted or top-dose-only effect; inactive = no such curve, though single readings can be large or run the other way.

SMILES	PI5P4K alpha inh	BAZ2B block	HP1b chromo inh	L3MBTL1 block	JMJD2A Tudor	G9a block
Cc1nc(SCc2ccc(O)c([N+](=O)[O-])c2)c([N+](=O)[O-])[nH]1	?	?	?	-6%	22µM*	.
CC(=O)Nc1ccc(S(=O)(=O)N2CCCN(S(=O)(=O)c3ccc4c(c3)OCCO4)CC2)cc1	.	.	.	.	-14%	.
COc1ccc(Br)cc1CNC(=O)CN1C(=O)C(c2ccccc2)Oc2cccnc21 (stereo unspecified)	-16	50µM*	50%	.	-24%	20%
CCCN1CCc2c(sc(NC(=S)NC(=O)c3ccccc3)c2C#N)C1	?	?	?	.	?	10µM*
CSc1nc(O)c(C2OC(=O)c3ccccc32)c(=O)[nH]1 (stereo unspecified)	-10	-10%	26%	-2%	-1%	4%[59 µM]
O=c1[nH]c2ccc(Br)cc2o1	0	.	8%[57 µM]	.	-13%	.
CCCCCc1ccc(C)cc1O	.	.	.	.	.	-12%[12.7 µM]
Cc1cccc(OCCCC(=O)Nc2ccc(S(=O)(=O)Nc3ncccn3)cc2)c1C	-19	-11%	43%	.	-7%	.
COc1cccc(OC)c1OCCCCCc1c(C)n[nH]c1C	-3	-8%	33%	3%	-4%	50µM*
CCOC(=O)c1c(C)oc2c1c(/C=N/c1ccccn1)c(O)c1ccccc12	.	.	99%	.	19%	.
CCc1ccc(OCC(=O)N(Cc2ccc(OC)cc2)C2CCS(=O)(=O)C2)cc1 (stereo unspecified)	.	-4%	7%	.	-7%	4%[59 µM]
O=C(CCc1ccc(Oc2cc([N+](=O)[O-])cc([N+](=O)[O-])c2)cc1)Nc1cccc(Cl)c1	9	?	?	-10%	-29%	8.9µM*
CCCn1cnc2cc(NC(=O)c3cc(OC)c(OC)c(OC)c3)ccc21	.	-34%	0%	.	-14%	-37%[59 µM]
O=C(NCc1ccco1)/C(=C/c1ccccc1)NC(=O)c1ccco1	-1	3%	2%	.	-10%	-6%[59 µM]
COc1cc(NS(=O)(=O)c2cccc([N+](=O)[O-])c2)c2ncccc2c1	.	.	.	.	56µM*	.
COc1ccc(NC(=O)COC(=O)c2ccc3ccccc3n2)cc1	5	4%	22%	-1%	-3%	-3%[59 µM]
COc1ccc(Cc2nn3c(-c4cc(OC)c(OC)c(OC)c4)nnc3s2)cc1	-20	-7%	?	-12%	79µM*	?
Nc1ccccc1Nc1nc2ccccc2[nH]1	0	?	-7%	-19%	-26%	89µM*
Cc1csc(=O)n1CCC(=O)OCC(=O)NNC(=O)c1ccc(Cl)cc1	-1	-1%	17%	-5%	-14%	45µM*
CCCCCc1cc(=O)oc2c(C(CCN3CCCCC3)c3ccc4c(c3)OCO4)c(OC)cc(OC)c12 (stereo unspecified)	5	?	-24%	.	45µM*	-5%[12.7 µM]
COCc1nnc(NC(=O)COc2ccc3c(c2)OCO3)s1	-4	-31%	?	.	-22%	22µM*
COc1cc(C(=S)N2CCOCC2)ccc1OS(=O)(=O)c1ccccc1[N+](=O)[O-]	-5	-6%	?	0%	?	13µM*
CCNC(=O)[C@@H]1CCCN1C(=O)[C@H](CCCN=C(N)N)NC(=O)[C@H](CC(C)C)NC(=O)[C@@H](Cc1c[nH]c2ccccc12)NC(=O)[C@H](Cc1ccc(O)cc1)NC(=O)[C@H](CO)NC(=O)[C@H](Cc1c[nH]c2ccccc12)NC(=O)[C@H](Cc1cnc[nH]1)NC(=O)[C@@H]1CCC(=O)N1	.	.	.	.	.	-31%[12.7 µM]
COC(=O)C1OC(=O)C2O[C@@]23[C@]2(C)C(OC(C)=O)CC4C(C)(C)C(=O)CC[C@]4(C)C2CC[C@@]13C (stereo partly specified)	.	.	.	.	.	-41%[2.33 µM]
CC(C)(C)c1ccc(S(=O)(=O)/N=C2\C=C(NS(=O)(=O)c3ccccc3)C(=O)c3ccccc32)cc1	?	28µM*	?	.	25µM*	10µM*
SMILES	PI5P4K alpha inh	BAZ2B block	HP1b chromo inh	L3MBTL1 block	JMJD2A Tudor	G9a block
O=C(CSc1c(Cl)cccc1Cl)NC1CCCc2ccccc21 (stereo unspecified)	?	?	20%	-2%	-23%	?
COc1ccc(OC)c(Nc2nc(-c3sc(C)nc3C)cs2)c1	0	32µM*	?	-20%	40µM*	50µM*
O=C(CN1C(=O)/C(=C\c2ccco2)SC1=S)Nc1ccc(O)cc1C(=O)O	-62*	40µM*	22%	.	5%	-3%[0.0925 µM]
CCOC(=O)c1c(NC(C)=O)sc2c1C1CCN2CC1	-14	.	6%	.	6%[11.4 µM]	.
COc1cnc(-c2ccccn2)nc1Oc1ccc(F)cc1F	5	40µM*	44%	?	-32%	5%
CCOc1ccc(Cc2c(C)[nH]c3ccc(C(=O)O)cc3c2=S)cc1	-18	-36%	18%	-11%	25µM*	13µM*
Cc1ccc(N2CCN(c3c(CN4CCCC4)c(=O)oc4ccccc34)CC2)c(C)c1	.	-36%	-11%	.	?	-24%[59 µM]
CC(C)(C)OC(=O)Nc1ncnc2c1C(c1ccccc1)c1c(ccc3ccccc13)O2 (stereo unspecified)	.	.	.	.	1%	.
COc1cccc2c1ncc1c(-c3ccc(C)cc3)nn(-c3ccc(F)cc3)c12	.	-5%	21%	.	-10%	31%[59 µM]
CC1COc2ccccc2N1C(=O)c1ccc(Cl)nc1 (stereo unspecified)	6	?	19%	0%	-18%	-29%
O=C(CSc1nc2ccccc2[nH]1)N1c2ccccc2Sc2ccccc21	6	?	5%	-1%	?	45µM*
CCOC(=O)C1=C(C)N(CC(C)C)C(=O)/C1=C\c1cccs1	1	11µM*	?	-19%	?	.
CCCCNC(=O)c1cc2c(C)cc(C)cc2[nH]1	-3	-25%	33%	.	-19%	50µM*
Cc1cc(=O)oc2cc(O)ccc12	0	.	41%	.	-10%	39%[21.5 µM]
Cc1ccc(OCC(=O)Nc2ccc(S(=O)(=O)N3CCN(C)CC3)cc2)cc1	-1	-37%	53%	-7%	-13%	11µM*
O=C(CSC1=NCCS1)N1CCN(c2ccc(Cl)cc2)CC1	-1	-8%	12%	3%	-3%	?
COc1cccc(-n2cc(C(=O)Oc3ccc(F)cc3)c3ccccc3c2=O)c1	.	3%	17%[57 µM]	.	-10%	9%[59 µM]
